Screening results (PubChem BioAssay)
Only some compounds are listed: those with a hit (about 27% of all), similar ones and a draw of the others.
CYP2C19 inhib: inhibitors of human CYP2C19; P33261; CYP2C19 Supersomes, luciferin-H EGE luminescence, 30 min; inhibition, % at 5 µM; hit rate 21% among 96,000; AID 778;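 active = CYP2C19 inhibition above a set limit at 5 µM in the primary screen, cut at about 50% in these data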;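 also: plate controls were negative control wells for no effect and 2.5 mM tranylcypromine positive control for full effect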
sEH activator: activators of human soluble epoxide hydrolase | purified human sEH enzymatic activity, activator screen | AID 717 | P34913 | activation, % at 2 µM | hit rate 0.04% among 91,000; in the data active = activation above about 37%
sEH inhibitor: inhibitors of human soluble epoxide hydrolase; inhibition, % at 2 µM; P34913; recombinant human sEH enzymatic activity assay; hit rate 0.34% among 91,000; in the data active = inhibition above about 80%
CYP2C19 act: increases human CYP2C19 enzyme activity; P33261; recombinant CYP2C19, luciferin-H EGE luminescence; active compounds read high; 0 = fully inhibited enzyme, 1 = untreated enzyme; activation factor at 5 µM; 96,000 tested, under 10 active;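 active = activation factor of at least 2 at 5 µM in the primary screen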;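 also: 0 = wells with 2.5 mM tranylcypromine and 1 = vehicle-only wells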
CYP2C9 act: CYP2C9 (human) activation | P11712 | recombinant CYP2C9, luciferin-H conversion, luminescence; active compounds read high; factor 1 = untreated enzyme, 0 = blocked | activation factor at 5 µM | hit rate 1.4% among 96,000 | AID 1024;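 active = activation factor of 2 or more for CYP2C9 at a 5 µM dose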;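 also: 0 = sulfaphenazole-blocked wells and 1 = vehicle-only wells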
Target sequence (P11712 whole entry, looked up): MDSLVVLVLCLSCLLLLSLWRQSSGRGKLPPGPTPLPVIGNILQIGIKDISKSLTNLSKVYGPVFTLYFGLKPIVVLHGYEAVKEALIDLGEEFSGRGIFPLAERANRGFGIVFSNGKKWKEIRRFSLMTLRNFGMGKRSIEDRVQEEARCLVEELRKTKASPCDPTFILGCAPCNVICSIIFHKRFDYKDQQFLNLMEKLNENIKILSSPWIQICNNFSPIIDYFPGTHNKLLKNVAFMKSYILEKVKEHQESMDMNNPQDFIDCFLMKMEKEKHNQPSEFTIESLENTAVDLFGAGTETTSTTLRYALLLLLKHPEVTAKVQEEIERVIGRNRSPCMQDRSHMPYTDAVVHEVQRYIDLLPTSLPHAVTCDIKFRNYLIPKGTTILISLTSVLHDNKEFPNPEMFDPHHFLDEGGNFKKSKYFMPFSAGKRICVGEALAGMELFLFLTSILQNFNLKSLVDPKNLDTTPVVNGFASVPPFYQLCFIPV
CYP2C9 inh: inhibitors of human CYP2C9; hit rate 20% among 96,000; inhibition, % at 5 µM; CYP2C9 Supersomes, luciferin-H conversion, luminescence; AID 777;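 active = blocking of liver enzyme CYP2C9 beyond about 50% at 5 µM, limit read from the data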
The depositor's hits bear a star; x = not tested or not shown.

SMILES | CYP2C19 inhib | sEH activator | sEH inhibitor | CYP2C19 act | CYP2C9 act | CYP2C9 inh
CC1(c2ccc3c(c2)OCO3)NC(=O)N(CC(=O)NCCC2=CCCCC2)C1=O (centres undefined) | 8.6 | x | x | 0.9 | 0.8 | 19.4
CCCCS(=O)(=O)Nc1ccc(Cc2ccncc2)cc1 | 100.0* | 5.8 | -6.6 | 0 | 0 | 100.0*
Cc1ccc(S(=O)(=O)N/N=C\C=C\c2ccccc2)cc1 | 17.2 | -4.1 | 2.1 | 0.8 | 0.2 | 83.5*
Cc1cccc(NC(=O)CS(=O)(=O)Cc2ccccc2)n1 | 18.0 | 3.7 | -1.4 | 0.8 | 1.1 | -9.0
O=S(=O)(NCCc1ccc2c(c1)OCCO2)c1cccs1 | 42.6 | 1.5 | -0.8 | 0.6 | 0.6 | 35.7
CC1CC(NC(=O)CCn2c(=O)oc3ccccc32)CC(C)(C)C1 (centres undefined) | 19.5 | x | x | 0.8 | 0.9 | 11.7
CCCCNC(=O)CCCn1c(=S)[nH]c2cc3c(cc2c1=O)OCO3 | 14.9 | x | x | 0.9 | 0.4 | 59.1*
N#CC1=C(N)OC2=C(CN(Cc3ccccc3)C/C2=C\c2cccnc2)C1c1cccnc1 (centres undefined) | 3.3 | 7.9 | -5.0 | 1 | 0.6 | 40.9
O=C1CC(Nc2ccccc2)C(=O)N1CCc1ccccc1 (centres undefined) | 79.2* | 12.2 | -10.0 | 0.2 | 0.9 | 8.3
COc1ccccc1CC(=O)Nc1cc(Cl)ccc1O | 51.1* | 9.8 | -8.4 | 0.5 | 1.9 | -91.4
O=C(c1cccc(C(F)(F)F)c1)N1CCN(C2CCCCC2)CC1 | 37.7 | 5.9 | -3.2 | 0.6 | 0.7 | 29.4
CCCn1nc([N+](=O)[O-])c(C(C#N)c2nc3ccccc3s2)c(Cl)c1=O (centres undefined) | 4.7 | 4.6 | -3.1 | 1 | 0 | 98.6*
N#Cc1c(SCc2cccc(Cl)c2)sc(C(=O)c2ccccc2)c1N | 80.8* | 1.1 | -3.2 | 0.2 | 0.1 | 89.4*
COc1ccccc1NC(=O)c1ccc(-c2ccccc2F)o1 | 3.6 | -10.1 | 13.4 | 1 | 1 | -2.1
O=C(/C=C/c1ccc(O)cc1)c1ccc(NC2=C(N3CCCCC3)C(=O)c3ccccc3C2=O)cc1 | 68.8* | -3.6 | 3.6 | 0.3 | 0.5 | 49.2
N/C(=N\S(=O)(=O)c1ccc(Cl)s1)c1ccccc1 | 96.7* | -1.1 | 0.1 | 0 | 0.6 | 43.3
Cc1ccc(N2C(=O)C3CC(c4ccccc4)=C4C5C=CC(C6C(=O)N(c7ccc(C)cc7C)C(=O)C56)C4C3C2=O)c(C)c1 (centres undefined) | 13.3 | -1.9 | 4.5 | 0.9 | 0.2 | 84.8*
COc1ccccc1C1NC(c2ccccc2OC)C(C)C(=O)C1C (centres undefined) | 100.0* | 8.1 | -9.2 | 0 | 0.3 | 66.8*
Cc1[nH]c2ccccc2c1C(=O)COC(=O)C1CCC(=O)N1 (centres undefined) | -3.3 | -14.9 | 16.7 | 1 | 1.9 | -85.1
COc1cccc(-n2c(SC)nnc2-c2cnccn2)c1 | x | -9.7 | 11.1 | x | x | x
COc1ccc(CCNC(=O)CN(C2CCCCC2)S(C)(=O)=O)cc1OC | 11.4 | x | x | 0.9 | 1 | -1.9
CCCCc1nnc(SCCSc2nnc(CCCC)n2N)n1N | -3.7 | -3.9 | 7.4 | 1 | 0.9 | 11.7
N#CC1(Cc2ccc(Cl)cc2)c2ccccc2C=CN1C(=O)c1ccccc1 (centres undefined) | 96.5* | 2.7 | -4.5 | 0 | 0.1 | 92.9*
CCn1c(C(C#N)/C(=N\S(=O)(=O)c2cccs2)c2ccccc2)nc2ccccc21 (centres undefined) | 3.2 | 6.5 | -5.0 | 1 | 0.9 | 11.8
Fc1ccc(Cn2ccc(-c3cnc(-c4ccccc4)s3)n2)cc1 | 92.0* | 6.4 | -7.9 | 0.1 | 0 | 96.9*
SMILES | CYP2C19 inhib | sEH activator | sEH inhibitor | CYP2C19 act | CYP2C9 act | CYP2C9 inh
COc1ccc2c(c1)nc(N)n2Cc1ccccc1 | 85.1* | 0.3 | -1.8 | 0.1 | 0.9 | 10.0
CCOC(=O)c1sc(NC(=O)c2ccc(S(=O)(=O)N(C)C)cc2)nc1C | 1.9 | -9.0 | 8.8 | 1 | 1.2 | -15.3
CCCNCC1COc2ccccc2O1 (centres undefined) | -9.8 | -13.6 | 15.6 | 1.1 | 1.1 | -14.8
COc1ccc(S(=O)(=O)N(C)CC(=O)NCCC2=CCCCC2)cc1C | 88.5* | -9.7 | 9.1 | 0.1 | 1.3 | -25.7
O=C(Nc1ccc(O)c(-c2nc3ccccc3o2)c1)C1(c2ccccc2)CCCC1 | 24.3 | 5.3 | -2.4 | 0.8 | 0.1 | 87.4*
O=C(CN1C(=O)c2ccccc2S1(=O)=O)N1CCN(Cc2ccc3c(c2)OCO3)CC1 | 18.5 | x | x | 0.8 | 0.7 | 35.0
Cn1c2ccc(F)cc2c2ncn(Cc3ccco3)c(=O)c21 | 50.7* | 1.4 | -2.1 | 0.5 | 0.4 | 61.1*
CN(CC(=O)NCc1ccc(Cl)cc1)S(=O)(=O)c1cccc2cccnc12 | 45.2 | -2.5 | 1.5 | 0.5 | 1.7 | -72.0
O=[N+]([O-])c1nn(-c2ccccc2)n(O)c1=NCc1ccc2c(c1)OCO2 | 77.2* | -8.8 | 11.2 | 0.2 | 0.5 | 52.9*
O=C(NCCCn1ccnc1)C(F)(F)C(F)(F)C(=O)NCCCn1ccnc1 | 15.7 | -15.4 | 15.5 | 0.8 | 0 | 97.7*
CC(C)(C)CNc1cc(N2CCCC2)ccc1[N+](=O)[O-] | 3.5 | 1.9 | 2.2 | 1 | 0.7 | 29.0
CC(C)OC(=O)c1nnn(-c2nonc2N)c1CN1CCCCCC1 | 5.1 | -21.7 | 22.0 | 0.9 | 0.9 | 14.8
Cc1ccc2c(c1)c(C)c(C)n2CC(O)Cn1nc(C)c(Br)c1C (centres undefined) | 97.1* | 0.3 | -1.3 | 0 | 0 | 95.7*
O=C(O)CC1NC(=O)N(c2ccc(Cl)cc2)C1=O (centres undefined) | -10.1 | -4.6 | 4.1 | 1.1 | 1.2 | -22.3
Cc1cccc(CC2CC(=O)N(C3CCCCC3)C2=O)c1 (centres undefined) | 98.6* | -0.6 | 1.3 | 0 | 0.4 | 58.0*
CC1(C)CC(=O)C(C=NCC2CCCO2)=C(O)C1 (centres undefined) | 6.2 | 6.6 | -7.1 | 0.9 | 1 | 4.5
COC(=O)c1[nH]c2ccc(C)cc2c1NC(=O)Oc1ccccc1 | 18.2 | 1.0 | 1.0 | 0.8 | 1 | 2.0
CN(C)CC(C)(C)CNS(=O)(=O)c1ccc(Cl)c(Cl)c1 | 83.3* | 3.7 | -4.6 | 0.2 | 0.5 | 50.0*
CCn1c(SCC(=O)N2CCCc3ccccc32)nnc1-c1ccco1 | 71.1* | x | x | 0.3 | 1.1 | -7.3
O=C1CCCN1c1cc(Cl)ccc1Cl | -15.0 | -7.2 | 8.6 | 1.1 | 1.5 | -47.9
O=C(CSc1ncn[nH]1)N(C1CCCCC1)C1CCCCC1 | 41.7 | 3.1 | -4.5 | 0.6 | 0.9 | 9.1
Cc1nc2cc(N3CCCCC3)c(NC(=O)c3ccncc3)cc2c(=O)n1Cc1ccc(Cl)cc1 | 48.2 | 7.8 | -6.9 | 0.5 | 0.3 | 73.6*
COc1ccc(NC(=O)c2ccco2)cc1NC(=O)c1c(F)c(F)c(OC)c(F)c1F | -2.5 | -4.1 | 6.6 | 1 | 1 | 2.9
COc1cc(C2c3c(-c4cc(Cl)c(C)cc4O)n[nH]c3C(=O)N2Cc2cccnc2)ccc1O (centres undefined) | 11.4 | -0.7 | 1.4 | 0.9 | 0.9 | 14.2
N#Cc1c[nH]n2c(=O)cc(Cc3ccccc3)nc12 | -2.5 | -3.3 | 2.6 | 1 | 0.6 | 42.7
